The values that follow come from PubChem BioAssay AID1726 (National Center for Advancing Translational Sciences (NCATS), 2009).

Results filed as inconclusive are left out. Active and inactive are the calls of the source. Calls follow the shape of the dose curve; as a rule, active = well fitted curve in the direction sought with a large enough effect; inconclusive = small, poorly fitted or top-dose-only effect, or effect the other way, or another doubt; inactive = no such curve, though single readings can be large or run the other way.

This test has as its target Epidermal growth factor receptor (Homo sapiens) (UniProt P00533). As to the kind of experiment: Assay for Inhibitors of the ERK Signaling Pathway using a Homogeneous Screening Assay: EGFR T790M/L858R Kinase Inhibition. Conditions: series mostly up to 65.8 µM. An excerpt:
qHTS Assay for Inhibitors of the ERK Signaling Pathway using a Homogeneous Screening Assay
NIH Chemical Genomics Center [NCGC]
NIH Molecular Libraries Screening Centers Network [MLSCN]
Assay Submitter (PI): Dr. Wei Zheng, NCGC/NIH
The Ras/extracellular-signal-regulated kinase (ERK) mitogen activated protein (MAP) kinase signaling pathway (ERK1/2 cascade) plays is a key role in transmitting signals from the cell surface to the nucleus (Nishida and Gotoh 1993; Chang and Karin, 2001). The cascade is initiated by the small G-protein Ras, which recruits Raf […], where activation occurs. Alternatively, this pathway can be activated by elevating intracellular cAMP.
Activation of the ERK pathway is essential in increased cell division and cell survival. Sustained and constitutive activation of the ERK pathway, however, has been linked to uncontrolled cell proliferation, increased cell survival, and tumor progression. Thus, the ERK has been as an attractive target for cancer chemotherapy in the past few years (Sebolt-Leopold and Herrera, 2004). […]
The HTRF kinase assay (components supplied as kit by Cisbio) was chosen for the EGFR and EGFR mutant enzyme assays that applied the time resolved fluorescence resonance energy transfer (TR-FRET) principle. […]

Sequence of Epidermal growth factor receptor (Homo sapiens) (P00533 whole entry T790M/L858R, looked up): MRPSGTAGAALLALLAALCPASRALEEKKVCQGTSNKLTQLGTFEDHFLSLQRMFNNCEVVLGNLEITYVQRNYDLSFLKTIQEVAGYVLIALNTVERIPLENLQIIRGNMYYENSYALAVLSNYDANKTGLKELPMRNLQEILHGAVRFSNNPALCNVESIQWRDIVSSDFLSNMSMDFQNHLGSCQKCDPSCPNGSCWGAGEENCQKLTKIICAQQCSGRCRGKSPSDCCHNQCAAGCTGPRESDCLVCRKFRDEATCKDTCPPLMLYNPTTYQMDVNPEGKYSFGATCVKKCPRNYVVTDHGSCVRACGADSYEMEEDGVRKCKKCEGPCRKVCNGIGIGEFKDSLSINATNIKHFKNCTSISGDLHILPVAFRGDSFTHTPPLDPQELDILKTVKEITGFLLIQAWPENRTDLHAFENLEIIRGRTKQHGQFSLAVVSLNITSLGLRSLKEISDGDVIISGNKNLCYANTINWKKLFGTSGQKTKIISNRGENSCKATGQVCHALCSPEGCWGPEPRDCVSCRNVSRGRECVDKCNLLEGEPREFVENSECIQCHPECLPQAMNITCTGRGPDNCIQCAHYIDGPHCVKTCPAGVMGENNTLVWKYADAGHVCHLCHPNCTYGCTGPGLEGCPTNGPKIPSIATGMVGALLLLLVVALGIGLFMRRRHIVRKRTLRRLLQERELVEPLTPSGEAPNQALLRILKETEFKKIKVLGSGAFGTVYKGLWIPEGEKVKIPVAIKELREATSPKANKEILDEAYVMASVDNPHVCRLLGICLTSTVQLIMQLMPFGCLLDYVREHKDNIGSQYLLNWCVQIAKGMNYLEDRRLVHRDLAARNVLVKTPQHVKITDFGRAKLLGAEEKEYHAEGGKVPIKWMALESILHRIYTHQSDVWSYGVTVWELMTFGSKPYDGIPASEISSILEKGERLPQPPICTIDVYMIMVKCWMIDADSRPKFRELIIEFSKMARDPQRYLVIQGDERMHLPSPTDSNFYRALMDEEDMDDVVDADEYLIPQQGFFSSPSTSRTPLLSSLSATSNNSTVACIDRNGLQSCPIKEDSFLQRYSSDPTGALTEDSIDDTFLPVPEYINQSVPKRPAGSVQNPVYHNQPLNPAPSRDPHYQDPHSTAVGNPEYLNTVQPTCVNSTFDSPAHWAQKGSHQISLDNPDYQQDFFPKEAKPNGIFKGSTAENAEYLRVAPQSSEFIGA

In the case of `CN1CCN(c2cccc3c2C(=O)c2ccccc2C3=O)CC1`, the result was inactive. The result for `Cc1nc2c(=O)n(C)c(=O)nc-2n(C)n1` reads “inactive”.
